Experiments:
CHO = experiment: % viability of CHO cells (MTT); higher = less toxic; settings: 48 h
Method in brief: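 Viability was given as a percentage of untreated cells and measured colorimetrically by the tetrazolium (MTT) assay. Before this, CHO cells at 10^6 cells/well in 200 µL attached overnight, then received fresh medium containing compound at 2 or 20 µM for 48 h.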

HepG2-A16-CD81 = experiment: % inhibition of HepG2 viability (CellTiter-Glo); higher = more toxic; settings: 5 µM
[1] = tested on: Plasmodium falciparum NF54 stage IV/V gametocytes; experiment: % inhibition of gametocyte viability (PrestoBlue); higher = more inhibition; settings: 48 h
Method in brief: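 Values are percent inhibition of gametocyte viability, normalised to vehicle and kill controls in a single run. Stage IV/V NF54 gametocytes (2% gametocytaemia, 5% haematocrit, 100 µL/well) were held with compound at 1 or 5 µM for 48 h at 37 °C, stationary and hypoxic. Viability was read as 612 nm fluorescence on 70 µL of supernatant after a 2 h incubation with 10 µL PrestoBlue.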

[2] = tested on: Plasmodium falciparum NF54 asexual blood stage; experiment: % inhibition of asexual blood stage proliferation (pLDH); higher = more inhibition; settings: 72 h
Method in brief: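 Using 96-well plates, the screen was run twice on separate occasions with Plasmodium falciparum NF54 ring-stage cultures at 1% haematocrit and 2% parasitaemia. Each culture was exposed to compound at 2 or 20 µM for 72 h at 37 °C under a gas mix of 4% CO2, 3% O2 and 93% N2. After incubation, the parasite lactate dehydrogenase assay was read colorimetrically at 620 nm. From this readout, percent inhibition of asexual proliferation was derived against control wells.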

[3] = tested on: Plasmodium falciparum NF54 stage IV/V gametocytes; experiment: % inhibition of gametocyte viability (ATP bioluminescence); higher = more inhibition; settings: 24 h
Method in brief: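 Viability of stage IV/V NF54 gametocytes is given as percent inhibition, normalised to control wells in a single run. Gametocytes enriched on density gradients were seeded at 30,000 per well in 96-well plates with compound at 1 or 5 µM and held at 37 °C for 24 h. ATP was then read with the Promega BacTiter Glo bioluminescence system.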

[4] = tested on: Plasmodium falciparum NF54 stage IV/V gametocytes; experiment: % inhibition of gametocyte viability (luciferase reporter); higher = more inhibition; settings: 48 h
Method in brief: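 Percent inhibition was normalised to controls from a single run. Stage IV/V gametocytes of the NF54-Pfs16-GFP-Luc line, at 2% gametocytaemia and 2% haematocrit, were exposed to compound at 1 or 5 µM for 48 h at 37 °C under stationary, hypoxic conditions. Luminescence was then read from 30 µL lysate mixed with 30 µL Promega luciferin substrate on a GloMax-Multi+ reader with 10 s integration.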

[5] = tested on: Plasmodium berghei ANKA liver stage in HepG2-A16-CD81; experiment: % inhibition of liver stage parasite viability (luciferase); higher = more inhibition; settings: 5 µM; 48 h
Procedure: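 Single-concentration screen of the MMV Pandemic Response Box. P. falciparum NF54 asexual blood stages: pLDH assay, 72 h at 37 °C, 2 and 20 µM, n=2. Stage IV/V gametocytes (NF54): luciferase reporter (NF54-Pfs16-GFP-Luc, 48 h), ATP bioluminescence (24 h) and PrestoBlue (48 h) at 1 and 5 µM, n=1. P. berghei liver stage (luciferase in HepG2-A16-CD81, 48 h post infection) at 5 µM, n=4. All normalised to DMSO and kill controls as % inhibition.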
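Wherever % inhibition of HepG2 viability (CellTiter-Glo) is given: HepG2-A16-CD81 hepatoma cells plated as in the liver-stage assay but without sporozoites, with DMSO wells as negative and 25 µM puromycin as positive control.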

SMILES	% viability of CHO cells (CHO; 2 µM)	% viability of CHO cells (CHO; 20 µM)	% inhibition of HepG2 viability (HepG2-A16-CD81)	% inhibition of gametocyte viability ([1]; 1 µM)	% inhibition of gametocyte viability ([1]; 5 µM)	% inhibition of asexual blood stage proliferation ([2]; 2 µM)	% inhibition of asexual blood stage proliferation ([2]; 20 µM)	% inhibition of gametocyte viability ([3]; 1 µM)	% inhibition of gametocyte viability ([3]; 5 µM)	% inhibition of gametocyte viability ([4]; 1 µM)	% inhibition of gametocyte viability ([4]; 5 µM)	% inhibition of liver stage parasite viability [5]
CC(C)(C)NC(=O)[C@@H]1C[C@@H]2CCCC[C@@H]2CN1C[C@@H](O)[C@H](Cc1ccccc1)NC(=O)[C@H](CC(N)=O)NC(=O)c1ccc2ccccc2n1	89%	114%	10.9%	< 0%	19.6%	40%	58.3%	< 0%	< 0%	< 0%	< 0%	26.6%
CCc1cc(O)c(Oc2ccc(C(N)=O)cc2F)cc1F	116%	100%	3.65%	18.7%	17.8%	54.5%	62.6%	< 0%	< 0%	< 0%	< 0%	8.75%
c1ccc(-c2nnc3c4ccccc4c(N4CCNCC4)nn23)cc1	101%	91.4%	10.4%	27.8%	50.3%	3.14%	69.2%	< 0%	0.889%	< 0%	11.9%	7.03%
C[C@H](NC(=O)C(=O)Nc1ccccc1C(C)(C)C)C(=O)N[C@@H](CC(=O)O)C(=O)COc1c(F)c(F)cc(F)c1F	113%	63.6%	0.382%	< 0%	< 0%	31.7%	46.9%	< 0%	< 0%	1.5%	2.48%	5.8%
O=C(NO)C1(CS(=O)(=O)c2ccc(Oc3ccc(Cl)cc3)cc2)CCOCC1	108%	76.6%	7.05%	22.6%	28.2%	28.1%	34.1%	< 0%	< 0%	2.48%	< 0%	35.5%
CC1(C)CC(NC(=O)C(=O)Nc2ccc(Cl)cc2)CC(C)(C)N1	87.7%	57.9%	-9.07%	22.5%	17.1%	-0.102%	60.5%	0.497%	3.94%	3.24%	13.9%	31.6%
CC#C[C@]1(O)CC[C@H]2[C@@H]3CCC4=CC(=O)CCC4=C3[C@@H](c3ccc(N(C)C)cc3)C[C@@]21C	89.5%	130%	0.01%	< 0%	< 0%	15.1%	53.8%	< 0%	< 0%	2.32%	< 0%	15.2%
COc1c(F)c(F)cc2c(=O)c(C(=O)O)cn(C3CC3)c12	82.2%	80.7%	3.68%	16.8%	16.9%	20.8%	56.5%	< 0%	< 0%	< 0%	< 0%	15.1%
Clc1ccc(Cn2c(CN3CCCC3)nc3ccccc32)cc1	97.8%	91.5%	2.06%	23.6%	61%	11.9%	69%	10.2%	57.1%	1.55%	< 0%	22.9%
Nc1nc(O)c2ncn(COCCO)c2n1	98.5%	121%	1.64%	< 0%	15.7%	21.3%	31.7%	< 0%	< 0%	< 0%	< 0%	26.7%
O=C(Cn1cnc2ccccc2c1=O)Nc1ccccc1	100%	84.1%	-0.425%	27.9%	25.4%	29.5%	71.5%	1.88%	< 0%	2.6%	1.55%	2.82%
NC(=O)c1ccccc1NC(=O)c1ccc(C(=O)Nc2ccccc2C(N)=O)cc1	87.5%	120%	0.348%	< 0%	< 0%	5.85%	13.6%	< 0%	< 0%	< 0%	0.0831%	42%
CCC(C)n1ncn(-c2ccc(N3CCN(c4ccc(OCC5COC(Cn6cncn6)(c6ccc(Cl)cc6Cl)O5)cc4)CC3)cc2)c1=O (stereo unspecified)	119%	119%	26.2%	2.77%	1.55%	10.1%	83.4%	3.02%	< 0%	< 0%	< 0%	46.4%
Nc1cc(-c2nc3ccccc3[nH]2)n[nH]c1=O	70.3%	49.8%	2.54%	28.3%	78.8%	31.5%	79.1%	5.5%	< 0%	1.36%	< 0%	24%
O=C(N[C@H](Cc1cccc2ccccc12)C(=O)NCCc1c[nH]cn1)C1Cc2ccccc2C1	95.1%	97.8%	0.483%	2.53%	32.6%	23%	81.3%	2.29%	1.33%	< 0%	2.07%	21.8%
CN(C)CCCOc1ccc(-c2ccc3ncc4c(c3c2)n(C2CCOCC2)c(=O)n4C)cn1	99.8%	75.9%	4%	61.8%	91.9%	68.1%	57.1%	18.7%	33.7%	78.1%	92%	64.6%
O=S(=O)(Nc1ccc(-n2cccc2)cc1)c1ccc(Cl)c(Cl)c1	95%	90.4%	-0.822%	< 0%	< 0%	6.75%	24%	< 0%	< 0%	< 0%	< 0%	38%
O=C(CSc1nnc(Br)n1-c1ccc(C2CC2)c2ccccc12)Nc1ccc(C(=O)O)cc1Cl	98.5%	61.4%	-1.62%	15.4%	20.5%	3.71%	46.7%	< 0%	< 0%	< 0%	< 0%	27.6%
Cc1nc2ccc(Cl)cc2c(-c2ccccc2)c1CC(=O)O	121%	61.2%	6.38%	< 0%	< 0%	37.6%	40.5%	< 0%	< 0%	7.85%	13.3%	24.5%
COc1cc(C2C3=C(CC(C)(C)CC3=O)Nc3ccccc3N2C(C)=O)ccc1OCc1ccccc1 (stereo unspecified)	174%	58%	3.3%	< 0%	13.3%	-1.82%	14.6%	3.07%	< 0%	< 0%	< 0%	25.5%
C[C@H]1COc2c(N3CCN(C)CC3)c(F)cc3c(=O)c(C(=O)O)cn1c23	92.1%	104%	-1.57%	< 0%	18%	15.5%	39.9%	1.98%	1.75%	18.2%	0.53%	11.6%
CCC[C@@H]1C[C@@H](C(=O)N[C@@H]([C@H]2O[C@H](SC)[C@H](O)[C@@H](O)[C@H]2O)[C@H](C)Cl)N(C)C1	89.5%	103%	5.96%	10.3%	24.2%	72.9%	93.2%	< 0%	1.18%	< 0%	< 0%	92.2%
CCC(C)(C)c1ccc(CC(C)CN2C[C@@H](C)O[C@@H](C)C2)cc1 (stereo partly specified)	100%	124%	-1.79%	< 0%	4.53%	89.6%	82%	< 0%	< 0%	< 0%	< 0%	40.5%
